Common to all, as to assay: qHTS profiling for inhibitors of Plasmodium falciparum proliferation (AID 504749); note: nearly all actives have a fitted effect of over 60% in size
Holding throughout (details): P. falciparum in erythrocytes, SYBR Green DNA, 72 h; series mostly up to 28.7 µM

In one assay the test system is PC15. The method, boiled down: (§1)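 Quantitative HTS: compounds pinned into medium, infected erythrocytes added (0.3% parasitemia, 2.5% hematocrit), 72 h culture at 37 C under 5% CO2. Saponin/Triton lysis with SYBR Green I, overnight RT, then fluorescence read.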
Another assay has as its system PC49. The method, boiled down:
as §1

Another assay concerns SC27B. The essentials: as §1
Another assay has as its system TAB109. The essentials:
as §1

A further assay deals with TAB113. The essentials:
as §1

The test system of the next assay is TAB165. The essentials: as §1
A further assay has as its system W2. The essentials: as §1
The subject of the next assay is PC26. The method, boiled down:
as §1

Records with an inconclusive call do not appear. The source made the active and inactive calls. Calls come from the whole dose curve; as a rule, active = well fitted inhibition curve with a large enough effect; inconclusive = small, poorly fitted or top-dose-only effect; inactive = flat fitted curve, though single readings scatter.
Potency is the fitted concentration of half-maximal effect.

For `CC1CC(O)CC(C)(C)C1` (configuration not stated), the Potency entry with PC15, in the assay on PC49, in the assay on SC27B, with TAB109, in the assay on TAB113 and in the assay with TAB165 was “inactive” in each case. In addition, in the assay with W2, the Potency result was “inactive”.

As for `CCN(CC)C(=O)c1cccnc1`, the Potency entry in the assay with PC15, in the assay with PC49, in the assay on SC27B, with TAB109, in the assay with TAB113 and in the assay with TAB165 was “inactive” throughout. Further, the Potency result in the assay on W2 is “inactive”.

For the compound `C=CC[N+]1([C@H]2C[C@H]3[C@@H]4CC[C@H]5C[C@H](O)[C@@H](N6CCOCC6)C[C@]5(C)[C@H]4CC[C@]3(C)[C@H]2OC(C)=O)CCCC1`, the Potency result in the assay with PC15 and in the assay on PC49 was “inactive” throughout. The Potency in the assay on TAB109 was 6.31 µM (active); with W2 it was 5.36 µM (active).

On to `CCCC(CCC)C(=O)OC1C[C@H]2CC[C@@H](C1)[N+]2(C)C` (some centres not stated), for which the Potency entry in the assay on PC49 is “inactive”. Further, in the assay on SC27B, the Potency was 12.6 µM (active).

As to `Cc1cc(C(=O)NCCc2ccc(S(=O)(=O)NC(=O)NN3CCCCCC3)cc2)no1`, the Potency entry in the assay with PC15, in the assay on PC49, in the assay on SC27B, in the assay on TAB109, in the assay on TAB113 and in the assay with TAB165 was “inactive” in each case. In addition, the Potency result with W2 is “inactive”.

As to `CN(C)CCC=C1c2ccccc2C(C)(C)c2ccccc21`, the Potency result in the assay on PC49 and in the assay with SC27B was “inactive” each time. For the same compound, in the assay with W2, the Potency was 3.38 µM (active).

Regarding `CCCCCCCCCCCCCCCCOCCOCCOCCOCCOCCOCCOCCOCCOCCOCCOCCOCCOCCOCCOCCOCCOCCOCCOCCOCCO`, the Potency in the assay with PC15 was 11.2 µM (active); in the assay on PC49, 12.6 µM (active); in the assay with TAB109, 12.6 µM (active); in the assay with TAB165, 14.1 µM (active); with W2 it was 6.75 µM (active).

Turning to `CC(C)=CCC/C(C)=C/C=C/C(C)=C/C=C/C(C)=C/C=C/C=C(C)/C=C/C=C(C)/C=C/C=C(\C)CCC=C(C)C`, the Potency result in the assay on PC26, in the assay on TAB109 and in the assay on TAB113 was “inactive” each time.

Regarding `CCN(CC)CCC(=O)N1c2ccccc2Sc2ccc(C(F)(F)F)cc21`, the Potency entry with PC49, in the assay on SC27B, in the assay with TAB113 and in the assay on TAB165 was “inactive” throughout. In addition, the Potency with W2 is 5.36 µM (active).

As for `COc1cc2c(cc1OC)[C@@H](Cc1cc(OC)c(OC)c(OC)c1)[N+](C)(CCCOC(=O)CC/C=C/CCC(=O)OCCC[N+]1(C)CCc3cc(OC)c(OC)cc3[C@H]1Cc1cc(OC)c(OC)c(OC)c1)CC2` (some centres not stated), the Potency result with PC15, in the assay on PC49, in the assay on SC27B, in the assay with TAB109, with TAB113 and in the assay with TAB165 was “inactive” each time. Besides, the Potency result with W2 is “inactive”.

Regarding `CN(C)C(=O)CCSC(SCCC(=O)O)c1cccc(/C=C/c2ccc3ccc(Cl)cc3n2)c1` (configuration not stated), the Potency result in the assay with PC15 and in the assay with PC49 was “inactive” throughout. Besides, the Potency in the assay on W2 was 7.57 µM (active).

For `CN(C)CCOc1ccc(/C(=C(/CCCl)c2ccccc2)c2ccccc2)cc1`, the Potency result in the assay with PC26, in the assay with PC49, in the assay on SC27B, in the assay with TAB109, in the assay with TAB113 and in the assay on TAB165 was “inactive” in each case. Further, the Potency result in the assay on W2 was “inactive”.

As for `CN1C(C(=O)Nc2ccccn2)C(=O)c2sc(Cl)cc2S1(=O)=O` (configuration not stated), the Potency result in the assay on PC15, in the assay on PC49, in the assay with SC27B, in the assay on TAB109, with TAB113 and in the assay with TAB165 was “inactive” in each case. In the assay on W2, the Potency result is “inactive”.

As for `CCOc1cc(-c2nccc3cc(OC)c(OC)cc23)cc(OCC)c1OCC`, the Potency result in the assay with TAB109 was “inactive”. The Potency in the assay with W2 is 15.1 µM (active).

For the compound `CN1CCCC(CN2c3ccccc3Sc3ccccc32)C1` (configuration not stated), the Potency result in the assay with PC49 is “inactive”. The Potency with TAB109 is 11.2 µM (active); with TAB165, 12.6 µM (active); in the assay on W2 it was 3.38 µM (active).

Consider `CC(C)NCC(O)COc1ccccc1-n1cccc1` (configuration not stated), for which the Potency entry in the assay on PC26, with PC49, in the assay on SC27B, with TAB113 and in the assay with TAB165 was “inactive” in each case.

In the case of `C[C@H]1O[C@@H](O[C@H]2[C@@H](O)C[C@H](O[C@H]3[C@@H](O)C[C@H](O[C@H]4CC[C@@]5(C)[C@H](CC[C@@H]6[C@@H]5C[C@@H](O)[C@]5(C)[C@@H](C7=CC(=O)OC7)CC[C@]65O)C4)O[C@@H]3C)O[C@@H]2C)C[C@H](O)[C@@H]1O`, the Potency result in the assay with PC49, in the assay with SC27B, in the assay with TAB109, with TAB113 and in the assay on TAB165 was “inactive” in each case.

For `CN1CCc2c(c3ccccc3n2Cc2ccccc2)C1`, the Potency result with PC15, in the assay on PC49, in the assay with SC27B, in the assay on TAB109 and in the assay with TAB113 was “inactive” each time. In addition, in the assay on W2, the Potency was 2.56 µM (active).

Regarding `CC(C)C1=CC2=CC[C@@H]3[C@](C)(CCC[C@@]3(C)C(=O)O)[C@H]2CC1`, the Potency result in the assay with PC15, in the assay with PC49, in the assay with SC27B, with TAB109, in the assay on TAB113 and in the assay with TAB165 was “inactive” each time. The Potency result with W2 is “inactive”.

Consider `CCN(CC)CCC(=O)N1c2ccccc2Sc2ccc(Cl)cc21`, for which the figures for the Potency in the assay with PC49 and in the assay on W2 were 11.2 µM (active) and 3.38 µM (active), respectively.

With `O=C(O[C@H]1CN2CCC1CC2)N1CCc2ccccc2[C@@H]1c1ccccc1`, the Potency result with PC49, in the assay with SC27B, in the assay on TAB109 and in the assay on TAB113 was “inactive” in each case. For the same compound, in the assay with W2, the Potency is 1.69 µM (active).

On to `Oc1cccc(O)c1O`, for which the Potency entry in the assay on PC49, with SC27B, in the assay on TAB109 and in the assay with TAB113 was “inactive” in each case.

In the case of `CC[C@H]1OC(=O)[C@H](C)[C@@H](O[C@H]2C[C@@](C)(OC)[C@@H](O)[C@H](C)O2)[C@H](C)[C@@H](O[C@@H]2O[C@H](C)C[C@H](N(C)C)[C@H]2O)[C@](C)(O)C[C@@H](C)CN(C)[C@H](C)[C@@H](O)[C@]1(C)O`, the Potency result in the assay on PC26 and with PC49 was “inactive” each time. In addition, the Potency in the assay on TAB109 is 1 µM (active); in the assay on TAB113 it was 12.6 µM (active); with TAB165, 7.94 µM (active); in the assay with W2, 0.426 µM (active).

As to `OCc1ccccc1`, the Potency in the assay with PC15 was 10 µM (active); in the assay with W2, 5.36 µM (active).

As to `Cc1c(C)c2c(c(C)c1OC(=O)CCC(=O)O)CC[C@@](C)(CCC[C@H](C)CCC[C@H](C)CCCC(C)C)O2`, the Potency entry with PC26, in the assay with PC49, with SC27B, with TAB109, in the assay with TAB113 and in the assay on TAB165 was “inactive” each time.

In the case of `O=P(O)(O)OP(=O)(O)O`, the Potency entry with PC15, with PC49 and in the assay on TAB109 was “inactive” each time. Further, the Potency with W2 is 13.5 µM (active).

In the case of `N[C@@H](Cc1cc(I)c(Oc2ccc(O)c(I)c2)c(I)c1)C(=O)O`, the Potency result with PC49 is “inactive”. Besides, the Potency in the assay on W2 is 9.53 µM (active).

Turning to `O=C(c1cc2ccccc2o1)N1CCN(Cc2ccccc2)CC1`, the Potency result with PC15 and in the assay with PC49 was “inactive” in each case. The Potency was 8.91 µM (active) in the assay on TAB109 and 11.2 µM (active) in the assay with TAB165.

As to `CC(CN(C)C)CN1c2ccccc2Sc2ccc(C(F)(F)F)cc21` (configuration not stated), the Potency is 12.6 µM (active) in the assay with TAB165 and 0.426 µM (active) with W2.

As for `O=C(OC1C[C@@H]2CC3C[C@H](C1)N2CC3=O)c1c[nH]c2ccccc12` (some centres not stated), the Potency entry with SC27B and in the assay with TAB113 was “inactive” in each case.

Take `O=C(CCCN1CCC(C(=O)c2ccc(F)cc2)CC1)c1ccc(F)cc1`: the Potency result in the assay with SC27B and in the assay on TAB113 was “inactive” throughout. Further, the Potency with W2 is 3.79 µM (active).

With `O=C1N=C2SCCN2C(=O)C1Cc1ccc(Cl)cc1` (configuration not stated), the Potency entry in the assay with PC15, with PC49, in the assay on SC27B, in the assay on TAB109, in the assay on TAB113 and in the assay on TAB165 was “inactive” throughout. In addition, the Potency result in the assay on W2 was “inactive”.

For the compound `Cc1cc(-c2ccc(N=Nc3c(S(=O)(=O)O)cc4cc(S(=O)(=O)O)cc(N)c4c3O)c(C)c2)ccc1N=Nc1c(S(=O)(=O)O)cc2cc(S(=O)(=O)O)cc(N)c2c1O`, the Potency result in the assay on PC15, in the assay with PC49, in the assay with SC27B, in the assay with TAB113 and in the assay on W2 was “inactive” each time. In addition, the Potency in the assay with TAB165 is 12.6 µM (active).

For `CC[C@H]1OC(=O)[C@H](C)[C@@H](O[C@H]2C[C@@](C)(OC)[C@@H](O)[C@H](C)O2)C(C)[C@@H](O[C@@H]2O[C@H](C)C[C@H](N(C)C)[C@@H]2O)[C@](C)(OC)C[C@@H](C)C(=O)[C@H](C)[C@@H](O)[C@]1(C)O` (some centres not stated), the Potency entry in the assay on PC49, with SC27B, with TAB109, with TAB113 and in the assay on TAB165 was “inactive” throughout. For the same compound, in the assay with W2, the Potency was 3.79 µM (active).

For the compound `NC(=S)N=Nc1ccc(NN=C(N)N)cc1`, the Potency in the assay on PC15 was 8.91 µM (active); with SC27B, 11.2 µM (active); in the assay on TAB109, 11.2 µM (active); in the assay on TAB165, 7.94 µM (active); in the assay with W2, 1.69 µM (active).

With `N#Cc1ccc2c(c1)N(CCCN1CCC(O)CC1)c1ccccc1S2`, the Potency result in the assay with PC49 was “inactive”. The Potency with W2 was 4.26 µM (active).

Turning to `OCCOCCOCCO`, the Potency result in the assay on PC15, in the assay on PC49, in the assay on SC27B, in the assay with TAB109, with TAB113 and in the assay with TAB165 was “inactive” each time. Also, the Potency result with W2 is “inactive”.

`CC/C=C\C/C=C\C/C=C\CCCCCCCC(=O)O`: the Potency result in the assay with PC15, with PC49, in the assay with SC27B, in the assay with TAB109, in the assay on TAB113 and with W2 was “inactive” each time.

The record behind these values is PubChem BioAssay (NCATS).
